# Results as given in PubChem BioAssay AID493049 (Broad Institute, 2011).
# Measured potencies and affinities stand elsewhere. Calls of active or inactive are those of the source.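 Rule for the calls: active = viability loss with half-max dose at or under ten times the top valid dose tested; inconclusive = flat 30 to 70% loss, or poor curve fit; inactive = flat within 30%, weak potency, or gain.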
# Assay: viability loss in HRASV12 DRD fibroblasts, dose response, cell-based, DRD BJ fibroblasts, dry powder (AID 493049)
# Settings: DRD engineered BJ fibroblasts (HRASV12) viability, Alamar Blue, 48 h; series mostly up to 45 µM
row,SMILES,outcome
1,COc1ccc(N(C(=O)CO)C(C(=O)NCCc2ccccc2)c2cccs2)cc1Cl (stereo unspecified),inactive
2,COCC(=O)N(c1ccc(OC)c(Cl)c1)C(C(=O)NCCc1ccccc1)c1cccs1 (stereo unspecified),inactive
3,CCC(=O)N(c1ccc(OC)c(Cl)c1)C(C(=O)NCCc1ccccc1)c1cccs1 (stereo unspecified),inactive
4,COc1ccc(N(C(=O)[C@@H](C)Cl)C(C(=O)NCCc2ccccc2)c2cccs2)cc1Cl (stereo partly specified),inactive
5,O=C(c1[nH]ncc1[N+](=O)[O-])N1CCN(C(c2ccccc2)c2ccccc2)CC1,inactive
6,COc1ccc(N(C(=O)CSc2ncccn2)C(C(=O)NCCc2ccccc2)c2cccs2)cc1Cl (stereo unspecified),inactive
